This is a sample that favours compounds with a hit; in the whole collection about 6.2% have one here.
Marburg entry inh = blocks Marburg virus binding to or entry into cells. Marburg virus pseudotyped entry inhibition, cell reporter. Potency, µM (doses to about 37.8 µM), for inactives: at the top dose activity change, negative = inhibition, actives largely listed as inhibitors. 300,000 tested, 1.8% active. AID 540276; calls by dose curve; tested in HEK293 cells; note: potency is the fitted concentration of half-maximal effect
Lassa entry inh = inhibitors of Lassa virus binding or cell entry. Lassa virus pseudotype entry inhibition, cell reporter. Potency, µM (series often up to 37.9 µM), inactives show at the top dose activity change, negative = inhibition, hits mostly inhibitors. 300,000 tested, 1.2% active. AID 540256; calls by dose curve; tested in HEK293 cells; note: potency is the fitted concentration of half-maximal effect; nearly all actives have a fitted effect of over 50% in size
FMDV antiviral = blocks foot and mouth disease virus; Potency, µM (series often up to 57.9 µM), for the others: at the highest dose activity change, negative = inhibition, most hits filed as inhibitors; AID 1159524; 410,000 tested, 1.2% active; FMDV antiviral cell-based qHTS; calls by dose curve; tested in HEK293T cells; note: read-out not given here; potency is the fitted concentration of half-maximal effect; nearly all actives have a fitted effect of over 45% in size
HCMV inh = human cytomegalovirus inhibition | HFF cells, HCMV-luciferase reporter, 72 h; stronger effect = lower value | activity change, negative = inhibition, % at 57.5 µM | 410,000 tested, 4.5% active | AID 1259415; in the data active = activity change below about -60%; inconclusive = no clear call, values can overlap the other calls; inactive = above about -39%
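Two compound doses tested in HFFs infected with HCMV-luciferase, MOI 1 PFU/cell, 72 h at 37C. Lysate luminescence read with OneGlo; data normalized against buffer-only and 10uM Salinomycin inhibitor controls.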
* = called active by the depositor; ? = inconclusive; / = no result shown; [ ] = remark or other dose. % is set by controls: 0 for no effect and ±100 for the full control effect.

SMILES | Marburg entry inh | Lassa entry inh | FMDV antiviral | HCMV inh
CCc1cc(SC#N)cc(CC)c1NC(=O)CCl | -18% | ? | 25µM* | -74*
c1ccc2c(N3CCNCC3)cccc2c1 | 11µM* | -9% | -24% | 16
Cc1cc(/C=N/NC(N)=S)c(C)n1-c1ccc(Br)cc1 | ? | ? | -18% | 11
NC(N)=N/N=C/c1ccc(Cl)cc1Cl | 3.2µM* | ? | 0% | -3
COCCn1c(C)cc(C(=O)CSc2ccc(NC(C)=O)cc2)c1C | -12% | -9% | 13% | 20
Cc1cccn2c(=O)c3cc(C(=O)NC4CCCC4)c(=N)n(CCCN4CCOCC4)c3nc12 | 3.5µM* | -12%[46.1 µM] | -8% | -25
O=S(=O)(c1ccccc1)N1N=C(c2ccc(Cl)cc2)CC1c1ccco1 (stereo not given) | 10µM* | ? | 0% | -33
Cc1ccc(C(=O)c2ccccc2C(=O)OCC(=O)NCCc2ccc(Cl)cc2Cl)cc1 | ? | -11% | ? | -25
CC(NC1=CC(=O)c2cccnc2C1=O)C(O)c1ccccc1 (stereo not given) | 11µM* | ? | 28µM* | -99*
Cn1nc([N+](=O)[O-])nc1Sc1nnc(-c2ccccc2)o1 | ? | -27% | 22µM* | -90*
O=C(COC(=O)c1cc([N+](=O)[O-])ccc1N1CCOCC1)Nc1ccc(Cl)cc1 | -12% | -20% | ? | -30
COc1ccccc1CCNC(=O)C(=O)NCC1OCCCN1S(=O)(=O)c1ccc(F)cc1C (stereo not given) | -20% | ? | -25% | -75*
Cc1cccc(COCC(Cc2ccccc2)N2CCN(C(=O)c3cccc(Cl)c3)CCC2=O)c1 (stereo not given) | -13% | 5.2µM* | -7% | 3
Cc1ccc(CSc2ccc(C(=O)N3CCOCC3)cc2[N+](=O)[O-])cc1 | 2%[46.1 µM] | 5% | 8% | 28
CC[n+]1c(/C=C/c2cc([N+](=O)[O-])ccc2O)ccc2ccccc21 | 9%[46.1 µM] | ? | 0% | ?
CC(C)CC(=O)NC(Nc1ccccc1F)C(Cl)(Cl)Cl (stereo not given) | -25% | 4% | -8% | -29
CN(C(=O)CSc1nc(-c2ccccc2)cs1)C1CCS(=O)(=O)C1 (stereo not given) | 25% | 4% | 4% | 42
CCN(CC)c1ccc(/C=C2\SC(=O)N(C(C)C)C2=O)o1 | 11µM* | ? | 19% | /
O=C(c1ccc2c(c1)C(=O)N(CCCO)C2=O)c1ccc2c(c1)C(=O)N(CCCO)C2=O | 10% | -1% | -10% | 1
Cn1cc(CN2CCCC(C(=O)c3cc(F)ccc3F)C2)c2ccccc21 (stereo not given) | 10µM* | ? | 6% | -30
COc1ccc(NC(=O)C2Cc3c(-c4ccc5c(c4)OCO5)ccnc3O2)cc1OC (stereo not given) | / | / | 11µM* | -90*
Cc1ccc(C(=O)NCc2ccncc2)cc1S(=O)(=O)Nc1cccc(C)c1C | / | / | 70% | 17
CCn1nc(NS(=O)(=O)c2ccccc2[N+](=O)[O-])c2cc3cccc(C)c3nc21 | / | / | -2% | -7
Cc1cc(C)nc(NC2=NC3CCCCC3N2)n1 (stereo not given) | -26% | -10% | 16% | -38
COc1ccc(-c2c3c(=O)n(C)c(=O)n(C)c3cn2-c2ccccc2O)cc1 | / | / | -22% | ?
SMILES | Marburg entry inh | Lassa entry inh | FMDV antiviral | HCMV inh
COc1ccccc1N(CC(=O)NCCSCc1ccco1)S(=O)(=O)c1ccccc1 | ? | -3% | -24% | -28
CCN(CC)S(=O)(=O)c1ccc(-c2nnc(SCC(=O)N3CCc4ccccc43)o2)cc1 | ? | ? | / | -87*
COc1ccc(/C=C/C(=O)Nc2cccc(S(=O)(=O)NC3=NCCCCC3)c2)cc1OC | / | / | 40µM* | -16
c1cn2cc(-c3ccc4c(c3)OCO4)nc2s1 | ? | 10µM* | -2% | 31
CCOc1ccc(CN(C)C(=O)CCl)cc1 | 11µM* | ? | 25µM* | -30
C/C(=N\NC(=O)c1ccc(F)cc1)c1ccccn1 | / | / | -30% | -98*
FC(F)(F)c1cccc(-c2ccn3ncnc3n2)c1 | ? | -38% | 0% | -21
Cc1ccc(C(=O)n2c(-c3ccccc3)cnc2SCC(=O)Nc2ccc(C)cc2C)cc1 | ? | ? | -15% | 4
CCCn1c(SCC(=O)NC)nc2sc3c(c2c1=O)CCC3 | 10%[46.1 µM] | -7% | -5% | 35
O=C(NCc1ccco1)c1ccc2c(c1)N(Cc1ccc(Cl)cc1)C(=O)c1ccccc1S2 | / | -27%[46.1 µM] | -3% | -37
CCCCC(=O)NC(c1ccc(C(C)C)cc1)c1ccc2cccnc2c1O (stereo not given) | / | / | -8% | -103*
CCCCC(=O)Nc1nnn(CCC)n1 | 14% | 4% | 0% | 8
O=C1C=C(c2cccs2)C[C@H](c2ccccc2)[C@H]1n1nnc([N+](=O)[O-])n1 | 1.3µM* | ? | -2% | -80*
O=C(NCCc1ccccc1)c1ccc2nc(N3CCOCC3)sc2c1 | / | / | 4% | -8
CCCN(CC1CC1)c1cc2c(c3c1ccn3C)C1CCC2C1 (stereo not given) | 3.1µM* | / | -22% | -62*
Cc1sc2ncnc(NC3CCN(Cc4ccccc4)CC3)c2c1C | ? | ? | ? | -81*
COc1ccc(C(=O)N2CCC3(CCN(C(=O)Nc4ccccc4)CC3)CC2)cc1 | / | / | -15% | /
CC(=O)C1=C(C)N(Cc2ccccc2)C(=O)N[C@H]1c1cccc(C(F)(F)F)c1 | 12%[14.2 µM] | -15% | -4% | -69*
CCOc1ccc(S(=O)(=O)N(CC(=O)Nc2ccc(OC)c(Cl)c2)c2ccccc2)cc1 | 3%[46.1 µM] | -9%[46.1 µM] | 0% | -60*
O=c1oc2ccccc2cc1-c1csc(Nc2nc3ccc(F)cc3s2)n1 | 7% | 1% | / | /
O=C(COc1ccc(F)cc1)NCCNC(=O)COc1ccc(F)cc1 | / | / | 2% | -7
CCCN(CCC)CCCNC(=S)Nc1ccc2nc(N3CCN(C)CC3)cc(C)c2c1 | / | / | -3% | -36
CCOC(=O)c1c(NC(=O)CSc2c[nH]c3ccccc23)sc2c1CCC2 | ? | ? | -6% | 58
COc1cc(C2C3C(=O)N(Cc4ccccc4)C(=O)C3ON2c2ccccc2)cc(OC)c1OC (stereo not given) | 4% | 7% | -18% | -18
COc1ccc(-n2c(-c3ccc(Cl)cc3)c[n+]3c2CCc2ccccc2-3)cc1 | 11µM* | ? | ? | -99*
COc1cc(Cl)c(C)cc1NC(=O)COC(=O)C1CC1C (stereo not given) | / | / | -12% | 9
O=C(Nc1ccc(F)c(Cl)c1)c1ccc2nc([C@@H]3O[C@H](CO)[C@H](O)[C@H](O)[C@H]3O)[nH]c2c1 | / | / | -6% | -38
c1ccc(N2CCCCC2)c(Nc2nc3ccccc3n3cnnc23)c1 | ? | ? | -27% | ?
CC(C)/C=C1\CC/C(=C\c2cccnc2)C1=O | / | / | 28µM* | 7
CC(C)CCN(N=O)[C@@H](Cc1ccccc1)CN(N=O)[C@@H](Cc1ccccc1)CN(C)N=O | / | / | 2% | 25
